The values that follow come from PubChem BioAssay (EPA / NIEHS).

Inconclusive results are not listed. The source made the active and inactive calls. How the source made its calls: active means hit-call score of the fitted dose curve at least 0.9, where 1 is the maximum; inconclusive means response in the unintended direction; inactive means score below 0.9.

Read-out in this experiment: alkyl and aryl transferase (GSTA2), GSTA2 (gene 2939)
Briefly: CLD_GSTA2_24hr: CellzDirect (CLD) Gene Expression Assay for alkyl and aryl transferase (GSTA2) at 24 hours (AID 2283693). The procedure: CLD_24hr is a cell-based, multiplexed-readout assay that uses hepatocyte, a human liver primary cell, with measurements taken at 24 hours after chemical dosing in a 96-well plate.CLD_GSTA2_24hr is one of 16 assay component(s) measured or calculated from the CLD_24hr assay. It is designed to make measurements of mRNA induction, a form of inducible reporter, as detected with chemiluminescence signals by Quantitative Nuclease Protection Assay (qNPA) technology.Data from the assay component CLD_GSTA2_24hr was analyzed at the endpoint, CLD_GSTA2_24hr, in the positive analysis fitting direction relative to DMSO as the negative control and baseline of activity. Using a type of inducible reporter, gain-of-signal activity can be used to understand changes in the reporter gene as they relate to the gene GSTA2. Furthermore, this assay endpoint can be referred to as a primary readout. To generalize the intended target to other relatable targets, this assay endpoint is annotated to the transferase intended target family, where subfamily is alkyl and aryl transferase.
Human hepatocyte cultures were treated daily for two consecutive days with fresh dosing solutions containing appropriate concentrations of the 320 ToxCast chemicals (chemical identities were blinded to CellzDirect and other ToxCast collaborators), vehicle control (0.2% DMSO), and positive control inducers as summarized in Table 1. Due to the large number of treatment groups and chemicals examined, the ToxCast chemicals were divided into two groups (spanning two independent cultures of hepatocytes from separate donor preparations (Hu778: ToxCast plates 1 and 2; Hu776: ToxCast plates 3 and 4). Each preparation of human hepatocyte cultures was treated with respective vehicle control, medium only control, set of six positive controls/reference chemicals for the five hepatic receptor pathways, and a subset of eight of the ToxCast chemicals (indoxacarb, pyrithiobac-sodium, norflurazon, cyhalofop-butyl, methomyl, thiram, acetochlor, and propiconazole). These replicate data, coupled with internal replicates designed within the blinded ToxCast chemical library, provided additional data to evaluate interindividual differences between hepatocyte preparations and their potential impact on chemical profiles.Cell morphology and integrity were evaluated using phase-contrast microscopy as an indicator of hepatocyte cell health (Tyson & Green, 1987). Cultures for each treatment group (i.e., media, vehicle [0.2% DMSO], positive control inducers [multiple concentrations], and the ToxCast chemicals [multiple concentrations]) were observed and cell morphology was assessed relative to vehicle control cultures at each harvest time point (0, 6, 24, or 48 h). […] Images were evaluated at the conclusion of the study to assess changes in cell integrity and account for the effects of chemical exposure on uncharacteristic changes in concentration-dependent gene expression profiles. The results from these determinations of apparent cytotoxicity were annotated (yes/no) alongside the corresponding qNPA data for reference.At the conclusion of each treatment period, hepatocyte cultures (96-well) were washed with 1 volume of HBSS, lysed by addition of 25 ul ArrayPlate lysis buffer (HTG, Tucson, AZ), and 70 ul/well of Denaturation Oil, denatured by incubation at 95C for 10 min, and frozen at approximately -70C until analysis by nuclease protection assay (qNPA) (Roberts et al., 2007). For qNPA analysis, cell lysates were thawed at 50C for approximately 30 min, qNPA probes were added, and samples were incubated at 95C for 10 min to begin the detection process by denaturing the target RNA, dissociating the duplexes and secondary structure hybridization. At the conclusion of the hybridization period, S1 nuclease reagent was added to each sample to digest all nonprotected nucleotides at 50C for 60-90 min. […]
With `CCOC(=O)C(C)Oc1ccc(Oc2cnc3cc(Cl)ccc3n2)cc1` (stereo not given), the call was inactive. Under `CCCN(CCC)C(=O)SCC` stands “inactive”; under `O=C(Nc1ccc([N+](=O)[O-])cc1Cl)c1cc(Cl)ccc1O`, “inactive”; under `CCNc1nc(N)nc(Cl)n1`, “inactive”. On to `Cc1nn(C)c(Oc2ccccc2)c1C=NOCc1ccc(C(=O)OC(C)(C)C)cc1`, for which the call was inactive. As for `CCCOC(=O)NCCCN(C)C`, the entry is “inactive”.

With `CCSC(=O)N(CC(C)C)CC(C)C`, the outcome was inactive. For the compound `COC(=O)c1cccc(C)c1S(=O)(=O)NC(=O)Nc1nc(OCC(F)(F)F)nc(N(C)C)n1`, the outcome was inactive.

Take `COC(=O)c1c(Cl)nn(C)c1S(=O)(=O)NC(=O)Nc1nc(OC)cc(OC)n1`: the outcome was inactive. Under `CC(C)(c1ccc(O)cc1)c1ccc(O)cc1` stands “inactive”; under `CCOC(=O)C(C)Oc1ccc(Oc2nc3ccc(Cl)cc3o2)cc1` (stereo not given), “inactive”. `COc1c(Cl)ccc(Cl)c1C(=O)O`: the result was inactive. As for `CCCCOC(=O)C(C)Oc1ccc(Oc2ccc(C(F)(F)F)cn2)cc1` (stereo not given), the entry is “inactive”; as for `CCC(O)=C1C(=O)CC(C(=O)O)CC1=O` (stereo not given), “inactive”. As for `C=CCOC(Cn1ccnc1)c1ccc(Cl)cc1Cl` (stereo not given), the entry is “inactive”; as for `COC(=O)c1ccc(CNS(C)(=O)=O)cc1S(=O)(=O)NC(=O)Nc1nc(OC)cc(OC)n1`, “inactive”; as for `CCC(C)OC(=O)N1CCCCC1CCO` (stereo not given), “inactive”. As to `c1ccc(Nc2ccccc2)cc1`, the compound was classed as inactive. `CCCCC(CC)CN1C(=O)C2C3C=CC(C3)C2C1=O` (stereo not given): the outcome was inactive.

On to `CCCCOCCOCCOCc1cc2c(cc1CCC)OCO2`, for which the compound was called inactive. For `CCCCCCC(C)OC(=O)COc1nc(F)c(Cl)c(N)c1Cl` (stereo not given), the compound was called inactive. For the compound `N#CSCSc1nc2ccccc2s1`, the result was inactive. For the compound `CCCCCOC(=O)COc1cc(N2C(=O)C3=C(CCCC3)C2=O)c(F)cc1Cl`, the compound was classed as inactive. On to `Oc1ccc(C(c2ccc(O)cc2)C(Cl)(Cl)Cl)cc1`, for which the compound was called inactive. Take `COC(=O)c1ccccc1C(=O)O`: the result was inactive. Under `COC(=O)c1ccccc1S(=O)(=O)NC(=O)Nc1nc(OC(F)F)cc(OC(F)F)n1` stands “inactive”; under `COc1nc(C)nc(NC(=O)NS(=O)(=O)c2ccccc2OCCCl)n1`, “inactive”.

Consider `CCCN(CCC)c1c([N+](=O)[O-])cc(C(F)(F)F)c(N)c1[N+](=O)[O-]`, for which the result was inactive.

Regarding `COCCO`, the compound was classed as inactive. Under `CCCOC(=O)c1ccc(C(=O)OCCC)nc1` stands “inactive”.
